Test results reported in ChEMBL document CHEMBL3988442, “University of Dundee, Small-Polar-MMV Screening Library” (2021).
Out of some 38,000 compounds screened, about 1,200 (3.2%) showed an effect of 50% or more. The median lay at about -58%. What follows is part of a selection rich in strong results, with near analogues and random picks from the rest.

What follows are molecules tested on Plasmodium falciparum (assay: Calibr Malaria Delayed Death Assay SOP). Conditions: concentration 4.99e-06 (unit not given; other assays of the set use mol/L).
Format: functional, organism-based
Parameters: scale not given: in the data most compounds retested in dose-response had high values

Row | Compound | Percent Effect
1 | Cc1cc2[nH]c(CN3CCCCC3c3cccc(F)c3)cc(=O)n2n1 (stereo not drawn) | -66.54%
2 | COc1cc(C(=O)NC(C)c2cccs2)cc2c1OCCO2 (stereo not drawn) | 13.73%
3 | Cc1noc([C@@H]2C[C@@H]3CCN(c4nnc(C)s4)C[C@H]3O2)n1.O=C(O)C(F)(F)F | -44.29%
4 | Cc1cc(NC(=O)CN(c2ccccc2)C(C)C)on1 | -10.54%
5 | CC(=O)NC(CC(=O)Nc1nc(C)c(C)s1)c1ccccc1 (stereo not drawn) | -83.12%
6 | Cc1nn(C)c(C)c1CN(C)C(C(=O)O)c1ccc(F)cc1F (stereo not drawn) | -28.09%
7 | Cn1cc(CN(C(=O)c2ccc3ncsc3c2)C2CC2)cn1 | -137%
8 | O=C(CCS(=O)(=O)c1ccccc1)NCCCn1cccn1 | -18.78%
9 | O=C(NCc1ccco1)[C@@H]1CC[C@@H]2[C@@H](CCN2Cc2ccc(F)cc2)O1.O=C(O)C(F)(F)F | 66.38%
10 | Cc1ccc(CN2CCc3ncnc(-c4ccoc4)c3CC2)o1.O=C(O)C(F)(F)F | -147%
11 | CC(C)C(C)NC(=O)CNc1cc2c(cc1Cl)NC(=O)CO2 (stereo not drawn) | -65.88%
12 | O=C(NCCc1ccccn1)[C@@H]1CC[C@@H]2[C@@H](CCN2Cc2ccoc2)O1.O=C(O)C(F)(F)F.O=C(O)C(F)(F)F | -61.1%
13 | CC(C(=O)N1CCc2sccc2C1)N1CCCN(C2CC2)CC1 (stereo not drawn) | 19.49%
14 | Cc1cccc(C2(NCCCS(C)(=O)=O)CCCC2)c1 | 88.41%
15 | Cc1noc([C@@]23CCO[C@@H]2CCN(S(=O)(=O)c2cccnc2)C3)n1 | -112.8%
16 | CNC(=O)CN(C(=O)c1ccc(SC)o1)c1cccc(F)c1 | -133.7%
17 | CC(CNC(=O)c1ccco1)N1CCc2sccc2C1 (stereo not drawn) | -89.83%
18 | COc1ncccc1C(Cc1ccsc1)NC(=O)Cn1cccnc1=O (stereo not drawn) | -43.2%
19 | N#Cc1cc(C#N)c(SCC(=O)NCc2ccc(F)cc2)nc1N | -76.83%
20 | COc1cc(CNC(C)Cn2ccnc2)cc2c1OCO2.Cl (stereo not drawn) | -50.32%
21 | CC(Cn1cccn1)NC(=O)N1CCN(Cc2ccco2)CC1 (stereo not drawn) | -74.02%
22 | COc1cc(C(=O)NCCCO)cc2occc12 | -87.71%
23 | CN1CCN(C[C@H]2CC[C@@H](Cc3ccc4c(c3)OCO4)O2)CC1 | -29.46%
24 | CCOc1cccc(NC(=O)c2cc[nH]n2)n1 | -28.36%
25 | Cc1cc(CN2CCC(C3CCN(CCc4ccccc4)CC3)C2)[nH]n1 (stereo not drawn) | 93.56%

Row | Compound | Percent Effect
26 | CCCn1ccnc1CN1CCCC(O)(CN2CCCC2)C1 (stereo not drawn) | -81.98%
27 | COc1ncnc2c1CCN(Cc1cccs1)CC2.O=C(O)C(F)(F)F | -104.3%
28 | CN(Cc1noc2c1CCCC2)C(=O)Nc1cccc(S(N)(=O)=O)c1 | -16.52%
29 | CCOC(=O)C(C)NC(=O)N1CCN(c2nc3ccccc3n2C)CC1 (stereo not drawn) | -114%
30 | N[C@H]1CN(S(=O)(=O)c2ccccc2)C[C@@H]1C1CC1 | -1.115%
31 | CC(C)NC(=O)CNC(C)c1c(F)cccc1Cl (stereo not drawn) | -63.71%
32 | CN(C)C1(CNc2ncc(Br)cn2)CCOCC1 | 27.48%
33 | COCCN(Cc1sccc1C)C(=O)COc1ccccc1O | -70.17%
34 | CN(Cc1ccccc1O)CC1CCCN(CCc2ccc(Cl)cc2)C1 (stereo not drawn) | -82.77%
35 | CC(=O)NCc1ccc(C(=O)N2CCCC(n3cncn3)C2)o1 (stereo not drawn) | -131.6%
36 | Cn1ccc2ccc(C(=O)N3CCN(C(=O)OC(C)(C)C)CC3)cc21 | 4.042%
37 | CCOC(C)C(=O)N1CCCN(Cc2csc(CC)n2)CC1 (stereo not drawn) | -48.75%
38 | Cc1nc2oc(C(=O)N3CCOCC3)c(N)c2c2c1CCCC2 | -269.1%
39 | Cc1cccc(C(C)NCC2CCS(=O)(=O)CC2)c1 (stereo not drawn) | 7.654%
40 | Cc1nn(C)c(Oc2ccccc2)c1CNC1CCOc2ccccc21 (stereo not drawn) | -79.66%
41 | Cc1cc2ccccc2n1CCC(=O)NCCN(C)S(C)(=O)=O | -87.62%
42 | CCOC(=O)C1(CCOC)CCN(Cc2nccn2CC)CC1 | -18.48%
43 | COCC(=O)Nc1ccnn1-c1ccc(Cl)cc1 | 67.79%
44 | CCN1C[C@H]2C[C@H](C(=O)Nc3ccccc3)[C@@H](C1)O2.O=C(O)C(F)(F)F | -59.56%
45 | CCn1cnnc1CNC(=O)N1CCN(c2cccc(C)c2)CC1 | -132.8%
46 | COC(=O)c1cc(C)nc(N2CCN(Cc3ccn(C(C)C)c3)CC2)n1 | -8.689%
47 | Cc1cnn(C2CN(CC(O)c3ccc(F)cc3)C2)c1 (stereo not drawn) | 56.46%
48 | COCCN1CCC2(CC1)COc1ccccc1S(=O)(=O)N(C)C2 | -7.731%
49 | C1CCC(CO[C@@H]2CC[C@H]3[C@H]2OCCN3CC2CCOCC2)C1.O=C(O)C(F)(F)F | -55.18%
50 | NS(=O)(=O)c1ccc(NCc2ccccc2F)cc1C(F)(F)F | -7.015%

Row | Compound | Percent Effect
51 | COc1cc(Cl)c(NCc2c(C)noc2C)cc1OC | -68.38%
52 | Fc1cccc(C(NCc2ncc[nH]2)c2ccccn2)c1 (stereo not drawn) | 91.42%
53 | Cc1cc(NC(=O)Cc2ccccc2O)c[nH]c1=O | -29.46%
54 | CCCc1cc(=O)[nH]c(SCc2ccccn2)n1 | -130.6%
55 | CN(CCc1ccncc1)Cc1nccn1Cc1ccccc1 | 39.55%
56 | COc1ccc(OC)c(Sc2ncccc2C(=O)N(C)CCC#N)c1 | -164.4%
57 | O=C(O)c1cccc(N2CCC(Oc3cccc(F)c3)CC2)n1 | -36.51%
58 | COc1ccc(C2(C(=O)NC3CCc4nccn4C3)CCCC2)cc1 (stereo not drawn) | 46.07%
59 | COCCN1C(=O)CC[C@@H]2[C@H]1CCN2S(=O)(=O)c1cccs1 | -44.47%
60 | Cc1cnc(C(=O)N2CC[C@@H]3CN(c4ncccn4)CCO[C@@H]3C2)cn1 | -80.08%
61 | COc1ncccc1CN1CCC2(CC1)CN(c1ccccn1)CCO2.O=C(O)C(F)(F)F.O=C(O)C(F)(F)F.O=C(O)C(F)(F)F | 55.38%
62 | Cc1ccc(-c2ccc(C3CNCCO3)nc2)cc1.Cl (stereo not drawn) | 82.68%
63 | CNC(=O)CN1CCC(OCc2ccc(Cl)c(Cl)c2)CC1 | 0.3675%
64 | Cc1n[nH]cc1CNC1(c2ccc(F)cc2)CCCC1 | 82.35%
65 | O=c1ncn(-c2ccc(F)cc2)c2ncccc12 | -138.9%
66 | COc1cccc(S(=O)(=O)N2C[C@@H](N(C)C)[C@H](C(C)C)C2)c1 | 72.07%
67 | CNC(=O)Cc1cc2nccc(-c3c(OC)cccc3OC)n2n1 | -192.8%
68 | COc1ccc(CN2C[C@@H]3OCCN(CCN4CCCC4)[C@@H]3C2)cc1.O=C(O)C(F)(F)F.O=C(O)C(F)(F)F.O=C(O)C(F)(F)F | 62.07%
69 | O=C(O)Cc1cnc(-c2c(Cl)cccc2Cl)s1 | -103%
70 | CC(C)S(=O)(=O)NCC(Cc1cccc(F)c1)N1CCNC1=O (stereo not drawn) | -68.63%
71 | CC(=O)N(C)c1nc(CN2CCCCC2Cn2cncn2)cs1 (stereo not drawn) | -131.1%
72 | CC(C)(C)OC(=O)N1CCN(c2nnc(Br)s2)CC1 | -125.7%
73 | Cl.Cl.c1ccc2c(c1)C(NC1CCCC1)CC21CCNCC1 (stereo not drawn) | 74.54%
74 | O=C(O)C(F)(F)F.O=C(c1ccncc1)N1CCC2(CCCN(c3ncc(F)cn3)C2)C1 (stereo not drawn) | -90.51%
75 | CC(=O)NC[C@@H]1C=C(C)[C@H](CC(=O)NCCN(C)C)C[C@H]1C(C)C | -26.76%

Row | Compound | Percent Effect
76 | O=C(NC1CC2(CCN(CCO)CC2)Oc2ccccc21)c1csnn1 (stereo not drawn) | -18.14%
77 | O=C(c1cccc2c1OCCO2)N1CCCC(n2cccn2)C1 (stereo not drawn) | -57.7%
78 | Oc1ccc2oc3c(c2c1CN1CCOCC1)CCCC3 | 15.46%
79 | Clc1cc(NCc2nccs2)nc2[nH]ccc12 | -79.81%
80 | CCn1cc(CN2CCCC(COc3ccc(F)cc3)C2)cn1 (stereo not drawn) | 75.3%
81 | Cc1nnc(N2CC[C@@H](OCC3CC3)[C@@H](Cc3ccccc3)C2)s1.O=C(O)C(F)(F)F | 84.3%
82 | O=C(Cn1nc(C(F)(F)F)c(Br)c1C1CC1)N1CCOCC1 | -21.49%
83 | C=C(C)CSc1nnc(CCNC(=O)OC(C)(C)C)o1 | -85.15%
84 | CCC[C@H]1CN(Cc2cc(C)no2)C[C@@H]1NC(=O)C1(COC)CCC1 | -58.42%
85 | COCCN1C[C@H]2[C@@H](C1)N(Cc1cnn(C)c1)CC[C@H]2OC.O=C(O)C(F)(F)F.O=C(O)C(F)(F)F | -59.33%
86 | CN1CCC2(CC1)C(=O)N(C)c1ccc(F)cc12.Cl | -104.9%
87 | Cc1cccnc1CN(C)c1ncnc2[nH]ccc12 | -141.2%
88 | CN1CCCN(c2nccc(-c3cncnc3C3CCCCC3)n2)CC1 | 59.73%
89 | Cc1ccnc(NC(=O)C2CCN(CCCn3ccnc3C)CC2)c1 | 23.63%
90 | CN1CCCN(c2nccc(-c3cc(C(=O)O)ccn3)n2)CC1 | -114.4%
91 | OC1CCN(c2ccnc3c(F)cc(Br)cc23)CC1 | -18.79%
92 | Cc1nc(-c2nnc[nH]2)sc1C(=O)N1CCCC1c1cccs1 (stereo not drawn) | -86.12%
93 | COCC1(Nc2nc(C)nc3c2cnn3C)CCCC1 | -148.5%
94 | CCC1(CNCc2ncc[nH]2)CCCC1 | 66.04%
95 | Cc1csc(NC(=O)[C@@H]2C[C@H]3[C@H](CCN3S(C)(=O)=O)O2)n1 | -110.3%
96 | COCC(=O)NC1CC2(CCN(CCO)CC2)c2ccccc21.O=C(O)C(F)(F)F (stereo not drawn) | -47.31%
97 | CCCSCC(=O)N1CCCC(CO)(CCC)C1 (stereo not drawn) | -200.5%
98 | CC(C)N(CC1CCCN(Cc2ccon2)C1)C(=O)OC(C)(C)C (stereo not drawn) | -9.372%
